The nature of assay [1]: NCI Yeast Anticancer Drug Screen. Data for the rad50 strain (AID 155).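 Also: 0% = growth of vehicle-only cultures of the same strain.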 Particulars: S. cerevisiae rad50 strain growth inhibition, active compounds read high. In a few lines: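 Readout: growth inhibition relative to vehicle-treated cultures. Compound exposure was carried out in a genetically defined yeast strain deficient in DNA damage repair.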
A short description of assay [2]: NCI Yeast Anticancer Drug Screen. Data for the mec2-1 strain (AID 157). Conditions: S. cerevisiae mec2-1 strain, active compounds read high. Summed up:
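Each compound was tested on mec2-1 yeast, a strain altered in DNA damage repair or cell cycle control. Growth inhibition is reported relative to vehicle.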

The nature of assay [3]: NCI Yeast Anticancer Drug Screen. Data for the sgs1 mgt1 strain (AID 161).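 Also: 0% = growth of cultures given vehicle only.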 Conditions: S. cerevisiae sgs1 mgt1 strain, active compounds read high. Summed up: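 Mutant yeast exposed to compound; growth scored against vehicle-only wells.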
Assay [4] can be described thus: NCI Yeast Anticancer Drug Screen. Data for the cln2 rad14 strain (AID 165).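 Also: 0% = growth equal to vehicle treated cultures.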 Particulars: S. cerevisiae cln2 rad14 strain, active compounds read high. In a few lines:
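Test compounds were added to cln2 rad14 yeast cultures; inhibition of growth was then determined by comparison with vehicle treatment.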

Assay [5] is described as follows: NCI Yeast Anticancer Drug Screen. Data for the bub3 strain (AID 167). Particulars: S. cerevisiae bub3 mutant strain, active compounds read high. Summed up: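 Readout: yeast growth inhibition, expressed relative to vehicle-only wells. The test organism is a mutant strain from a panel with lesions in DNA repair or checkpoint genes.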
The nature of assay [6]: NCI Yeast Anticancer Drug Screen. Data for the mlh1 rad18 strain (AID 175). Particulars: S. cerevisiae mlh1 rad18 strain growth inhibition, active compounds read high. In a few lines: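 Inhibition values reflect reduced growth of mutant yeast versus vehicle-treated controls following compound exposure; the mutations affect DNA damage repair.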
Where [7] appears, read: at 5.0 µM (retest, dose inferred, filed as 0.5).
The mark [8] stands for this setting: at 50.0 µM (retest, dose inferred, filed as 5.0).

This is part of a sample that, as a whole, favours compounds with a hit. Of some 79,000 tested, about 15% had one in any assay. Unmarked numbers belong to inactive results. Active and inactive are the calls of the source. Rule as the data show it: active = growth inhibition above about 70%; inactive = the rest.

Turning to `O=C1C(Cl)=C(Cl)C(=O)c2cc(Cl)c(Cl)cc21`, the growth inhibition was 82% (active) in assay [1] (setting [7]); 99% (active) in assay [1] (setting [8]); 83.9% (active) in assay [1] (at 50.0 µM); 89% (active) in assay [2] (setting [7]); 99% (active) in assay [2] (setting [8]); 84% (active) in assay [2] (at 50.0 µM). The growth inhibition is 65% in assay [3] (setting [7]); 99% (active) in assay [3] (setting [8]); 97.1% (active) in assay [3] (at 50.0 µM); 86% (active) in assay [4] (setting [7]); 97% (active) in assay [4] (setting [8]); 88.2% (active) in assay [4] (at 50.0 µM). In addition, the growth inhibition was 98% (active) in assay [5] (setting [7]); 98% (active) in assay [5] (setting [8]); 93.5% (active) in assay [5] (at 50.0 µM); 60% in assay [6] (setting [7]); 97% (active) in assay [6] (setting [8]); 87.8% (active) in assay [6] (at 50.0 µM).

`C#CCCCCCOC(=O)c1cc([N+](=O)[O-])cc([N+](=O)[O-])c1`: the growth inhibition in assay [1] (setting [7]) is 97% (active); in assay [1] (setting [8]) it was 99% (active); in assay [1] (at 50.0 µM), 98.5% (active); in assay [2] (setting [7]), 99% (active); in assay [2] (setting [8]), 99% (active); in assay [2] (at 50.0 µM) it was 99% (active). For the same compound, the growth inhibition in assay [3] (setting [7]) is 99% (active); in assay [3] (setting [8]) it was 99% (active); in assay [3] (at 50.0 µM), 99% (active); in assay [4] (setting [7]), 95% (active); in assay [4] (setting [8]), 98% (active); in assay [4] (at 50.0 µM) it was 98.1% (active). Further, the growth inhibition is 98% (active) in assay [5] (setting [7]); 99% (active) in assay [5] (setting [8]); 99.2% (active) in assay [5] (at 50.0 µM); 99% (active) in assay [6] (setting [7]); 99% (active) in assay [6] (setting [8]); 98% (active) in assay [6] (at 50.0 µM).

As for `O=C1C=CC(=O)N1C12CC3CC(CC(C3)C1)C2`, the growth inhibition in assay [1] (setting [7]) was 41%; in assay [1] (setting [8]) it was 99% (active); in assay [1] (at 50.0 µM), 90.8% (active); in assay [2] (setting [7]) it was 62%; in assay [2] (setting [8]) it was 99% (active); in assay [2] (at 50.0 µM), 93.4% (active). Besides, the growth inhibition was 73% (active) in assay [3] (setting [7]); 99% (active) in assay [3] (setting [8]); 90.9% (active) in assay [3] (at 50.0 µM); 13% in assay [4] (setting [7]); 99% (active) in assay [4] (setting [8]); 91.5% (active) in assay [4] (at 50.0 µM). Further, the growth inhibition in assay [5] (setting [7]) is 72% (active); in assay [5] (setting [8]), 99% (active); in assay [5] (at 50.0 µM), 91.8% (active); in assay [6] (setting [7]), 76% (active); in assay [6] (setting [8]), 99% (active); in assay [6] (at 50.0 µM), 90.7% (active).

For `COc1cc2c(Cc3ccc(OC)c(OC)c3)[n+](Cc3ccccc3)ccc2cc1NCc1ccccc1`, the growth inhibition is 90% (active) in assay [1] (setting [7]); 98% (active) in assay [1] (setting [8]); 89% (active) in assay [1] (at 50.0 µM); 90% (active) in assay [2] (setting [7]); 99% (active) in assay [2] (setting [8]); 92.2% (active) in assay [2] (at 50.0 µM). The growth inhibition was 93% (active) in assay [3] (setting [7]); 99% (active) in assay [3] (setting [8]); 86% (active) in assay [3] (at 50.0 µM); 65% in assay [4] (setting [7]); 98% (active) in assay [4] (setting [8]); 89.6% (active) in assay [4] (at 50.0 µM). Besides, the growth inhibition in assay [5] (setting [7]) was 92% (active); in assay [5] (setting [8]) it was 99% (active); in assay [5] (at 50.0 µM) it was 81.1% (active); in assay [6] (setting [7]) it was 88% (active); in assay [6] (setting [8]) it was 99% (active); in assay [6] (at 50.0 µM) it was 92.7% (active).

For the compound `O=C(O)c1ccc(OCc2ccccc2)c(Cl)c1`, the growth inhibition in assay [1] (setting [7]) is 16%; in assay [1] (setting [8]), 36%; in assay [1] (at 50.0 µM), 52.8%; in assay [2] (setting [7]), 22%; in assay [2] (setting [8]), 44%; in assay [2] (at 50.0 µM) it was 25.5%. The growth inhibition in assay [3] (setting [7]) is 11%; in assay [3] (setting [8]), 38%; in assay [3] (at 50.0 µM), 30.9%; in assay [4] (setting [7]), -8%; in assay [4] (setting [8]), 39%; in assay [4] (at 50.0 µM), 54.2%. Moreover, the growth inhibition in assay [5] (setting [7]) was 3%; in assay [5] (setting [8]), 17%; in assay [5] (at 50.0 µM) it was 38.2%; in assay [6] (setting [7]), 12%; in assay [6] (setting [8]), 47%; in assay [6] (at 50.0 µM), 59.1%.

In the case of `C1CCC(C2CCC(N3CCCCC3)CC2)CC1` (stereo not given), the growth inhibition in assay [1] (setting [7]) is 60%; in assay [1] (setting [8]) it was 78% (active); in assay [1] (at 50.0 µM), 85% (active); in assay [2] (setting [7]) it was 45%; in assay [2] (setting [8]), 77% (active); in assay [2] (at 50.0 µM), 51.4%. The growth inhibition in assay [3] (setting [7]) is 58%; in assay [3] (setting [8]), 86% (active); in assay [3] (at 50.0 µM) it was 82.3% (active); in assay [4] (setting [7]), 63%; in assay [4] (setting [8]) it was 62%; in assay [4] (at 50.0 µM), 75.6% (active). For the same compound, the growth inhibition is 63% in assay [5] (setting [7]); 84% (active) in assay [5] (setting [8]); 72.8% (active) in assay [5] (at 50.0 µM); 67% in assay [6] (setting [7]); 87% (active) in assay [6] (setting [8]); 79.4% (active) in assay [6] (at 50.0 µM).

As to `CN(C)c1ccccc1[CH2][Ga]([Cl])[CH2]c1ccccc1N(C)C`, the growth inhibition in assay [1] (setting [7]) was 15%; in assay [1] (setting [8]), 96% (active); in assay [1] (at 50.0 µM) it was 88.9% (active); in assay [2] (setting [7]) it was -1%; in assay [2] (setting [8]), 98% (active); in assay [2] (at 50.0 µM), 92.6% (active). In addition, the growth inhibition in assay [3] (setting [7]) is 13%; in assay [3] (setting [8]) it was 51%; in assay [3] (at 50.0 µM) it was 90.8% (active); in assay [4] (setting [7]), 16%; in assay [4] (setting [8]), 98% (active); in assay [4] (at 50.0 µM), 90.3% (active). In addition, the growth inhibition in assay [5] (setting [7]) is 9%; in assay [5] (setting [8]) it was 97% (active); in assay [5] (at 50.0 µM), 91.3% (active); in assay [6] (setting [7]) it was 26%; in assay [6] (setting [8]) it was 98% (active); in assay [6] (at 50.0 µM) it was 89.2% (active).

In the case of `CCOC(=O)CC1=NC(=Nc2cc(Cl)ccc2Cl)SC1`, the growth inhibition in assay [1] (setting [7]) was 21%; in assay [1] (setting [8]), 66%; in assay [1] (at 50.0 µM), 64.5%; in assay [2] (setting [7]), 23%; in assay [2] (setting [8]) it was 56%; in assay [2] (at 50.0 µM), 40.8%. Further, the growth inhibition in assay [3] (setting [7]) was 22%; in assay [3] (setting [8]), 69%; in assay [3] (at 50.0 µM) it was 79.6% (active); in assay [4] (setting [7]), 24%; in assay [4] (setting [8]), 30%; in assay [4] (at 50.0 µM) it was 25.7%. Besides, the growth inhibition in assay [5] (setting [7]) is 29%; in assay [5] (setting [8]) it was 82% (active); in assay [5] (at 50.0 µM) it was 77.2% (active); in assay [6] (setting [7]), 38%; in assay [6] (setting [8]) it was 75% (active); in assay [6] (at 50.0 µM) it was 66.5%.

With `COc1ccc2c(c1)S(=O)(=O)C(c1ccccc1)=CC2=O`, the growth inhibition in assay [1] (setting [7]) is 81% (active); in assay [1] (setting [8]) it was 99% (active); in assay [1] (at 50.0 µM), 99.5% (active); in assay [2] (setting [7]), 87% (active); in assay [2] (setting [8]) it was 99% (active); in assay [2] (at 50.0 µM) it was 99.5% (active). Also, the growth inhibition in assay [3] (setting [7]) is 91% (active); in assay [3] (setting [8]), 99% (active); in assay [3] (at 50.0 µM) it was 99.2% (active); in assay [4] (setting [7]), 66%; in assay [4] (setting [8]) it was 99% (active); in assay [4] (at 50.0 µM) it was 97.5% (active). Moreover, the growth inhibition in assay [5] (setting [7]) is 87% (active); in assay [5] (setting [8]), 98% (active); in assay [5] (at 50.0 µM), 99.5% (active); in assay [6] (setting [7]), 95% (active); in assay [6] (setting [8]), 98% (active); in assay [6] (at 50.0 µM), 99% (active).

Regarding `NC(=O)C1CCCN1C(=O)C1CCCN(Cc2cc(CN3CCCC(C(=O)N4CCCC4C(N)=O)C3)cc(CN3CCCC(C(=O)N4CCCC4C(N)=O)C3)c2)C1` (stereo not given), the growth inhibition in assay [1] (setting [7]) is 2%; in assay [1] (setting [8]), 9%; in assay [1] (at 50.0 µM), 78.1% (active); in assay [2] (setting [7]) it was -5%; in assay [2] (setting [8]) it was -21%; in assay [2] (at 50.0 µM) it was 40.7%. Also, the growth inhibition in assay [3] (setting [7]) is -1%; in assay [3] (setting [8]), -8%; in assay [3] (at 50.0 µM), 59.5%; in assay [4] (setting [7]) it was -2%; in assay [4] (setting [8]) it was 3%; in assay [4] (at 50.0 µM) it was 16.9%. Further, the growth inhibition in assay [5] (setting [7]) was -23%; in assay [5] (setting [8]), 2%; in assay [5] (at 50.0 µM), 48.8%; in assay [6] (setting [7]), -7%; in assay [6] (setting [8]), -1%; in assay [6] (at 50.0 µM) it was 28.6%.
